# Assay results: PubChem BioAssay AID488789 (Broad Institute, 2010)
# Results with a measured potency or affinity are listed apart. Results filed as inconclusive are left out. The source made the active and inactive calls.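 How the source made its calls: active means samples whose fitted half-maximal inhibition concentration is no more than ten times the top valid dose tested; inconclusive means flat response between -70 and -30, or invalid curve fit; inactive means flat within 30 of zero, potency above limit, or signal rising.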
# Molecular target: Trypsin (Sus scrofa) (UniProt P00761)
# Assay: porcine trypsin inhibitors, dose response, selectivity assay for Rce1 protease inhibitor project, biochemical, quenched peptide fluorescence, cherry-pick (AID 488789);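 further: more negative means stronger trypsin inhibition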
# Conditions: quenched peptide cleavage fluorescence; series mostly up to 10 µM
# Sequence of Trypsin (Sus scrofa) (P00761 whole entry, looked up): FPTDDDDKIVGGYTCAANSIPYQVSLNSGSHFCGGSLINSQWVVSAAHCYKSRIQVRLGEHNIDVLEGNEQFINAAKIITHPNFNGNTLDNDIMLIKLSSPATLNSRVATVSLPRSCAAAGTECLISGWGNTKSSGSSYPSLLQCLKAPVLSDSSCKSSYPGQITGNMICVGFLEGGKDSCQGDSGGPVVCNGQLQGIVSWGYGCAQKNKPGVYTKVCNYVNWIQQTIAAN
row,SMILES,outcome
1,Cc1cc(C)c2nc(N(CCCN(C)C)C(=O)c3ccc4c(c3)CCCC4)sc2c1,inactive
2,CNC(=S)N/N=C/c1cn(Cc2c(F)cccc2Cl)c2ccccc12,inactive
3,CCn1c(COc2cccc(C)c2)nnc1SCC(=O)NC1CCCC1,inactive
4,CCn1cc(/C=C(\NC(=O)c2ccccc2Cl)C(=O)N2CCOCC2)c2ccccc21,inactive
5,CC(=O)Nc1ccc(Cl)cc1C1COC(=O)C1=N (configuration not stated),inactive
6,Cc1ccc(OCCN2C(=O)C(=O)c3cc(C)ccc32)cc1,inactive
7,O=C1CCCC(O)=C1N=Nc1ccc2ncsc2c1,inactive
8,O=c1c(-c2ccccc2)c(O)c2ccccc2n1-c1ccccc1,inactive
9,CCC1CCCCN1C(=O)NC(=O)c1ccccc1 (configuration not stated),inactive
10,Cc1ccc(NC(=O)CCc2ccc(S(=O)(=O)NC3CCCCC3)cc2)cc1,inactive
11,CCOC(=O)C1=C(C)OC(N)=C(C#N)C1c1cc2c(cc1[N+](=O)[O-])OCO2 (configuration not stated),inactive
12,COc1ccc(-n2nc(C(=O)NCC(=O)N3CCC(C)CC3)c3ccccc3c2=O)cc1,inactive
13,CN(C)c1ccc(/C=N/NC(=O)CNC(=O)c2ccco2)cc1,inactive
14,COc1cc(OC)cc(-c2ncc3ccccn23)c1,inactive
15,CC(=O)c1c(C)[nH]c(C(=O)OCc2ccc(Br)cc2)c1C,inactive
16,COc1ccc(OC)c(/C=N/c2c(-c3ccc(O)c(OC)c3)nc3ccccn23)c1,inactive
17,O=C(c1cn(-c2ccccc2)nc1-c1cccs1)N1CCN(c2ccccc2)CC1,inactive
18,CCN(C(=O)COC(=O)c1cc(-c2cccs2)nc2ccccc12)C1CCS(=O)(=O)C1 (configuration not stated),inactive
19,CC(=O)OCC(=O)[C@@]12OC3(CCCC3)O[C@@H]1C[C@H]1[C@@H]3CCC4=CC(=O)C=C[C@]4(C)[C@@]3(F)[C@@H](O)C[C@@]12C,inactive

row,SMILES,outcome
1,N#CC(C#N)=C1NC(N)=C(C#N)C(c2ccccc2)=C1C#N,inactive
2,O=C(Nc1ncccn1)c1ccc([N+](=O)[O-])cc1,inactive
3,CCCCCCCCCCOC(=O)Cn1c(COc2ccccc2C)[n+](C)c2ccccc21,inactive
4,CC(C)N1CCN(Cc2ccc(OCc3ccccc3)cc2)CC1CCO (configuration not stated),inactive
5,CN1c2ccc(C=O)c3c(C=O)ccc(c23)N(C)C1(C)C,inactive
6,CCOc1cccc(-c2c(C(=O)N/N=C/c3c(F)cccc3Cl)nnn2-c2nonc2N)c1,inactive
7,O=C(O)c1ccc2cccc(Cl)c2c1O,inactive
8,CSc1ccc(C(=O)C2CCCN(C(=O)c3cccnc3SC)C2)cc1 (configuration not stated),inactive
9,CCn1nnnc1SCC(=O)Nc1nc(C)c(C)s1,inactive
10,COC(=O)Cn1c(CCC(=O)O)ccc1-c1ccccc1,inactive
11,Cc1cc(N2CCN(C(c3ccccc3)c3ccccc3)CC2)n2ncnc2n1,inactive
12,COc1ccc(-c2cn3ccccc3n2)cc1[N+](=O)[O-],inactive
13,CC(C)c1ccc(/C=C2\SC(=S)N(CCC(=O)NCCCn3ccnc3)C2=O)cc1,inactive
14,CCn1cc(/C=C(\NC(=O)c2ccccc2F)C(=O)N2CCCC2)c2ccccc21,inactive
15,O=C(c1cnc2n(c1=O)CCS2)N1CCN(C(c2ccccc2)c2ccc(Cl)cc2)CC1 (configuration not stated),inactive
16,O=C(O)CCCC[C@@H]1SC[C@@H]2NC(=O)N[C@@H]21,inactive
17,Cc1cc(C)n(-c2nc3ccccc3c(=O)n2OCC(=O)N(C)C)n1,inactive
18,Cc1ccc(C2(COC(=O)C(C)C)CO2)c(OC(=O)C(C)C)c1 (configuration not stated),inactive
